# Assay results taken from PubChem BioAssay (Tox21).
# Results filed as inconclusive are left out. Calls of active or inactive are those of the source. Calls come from the whole dose curve; as a rule, active = well fitted inhibition curve with a large enough effect in the repeat runs; inconclusive = weak or mixed curves; inactive = no such curve, though single readings can be large or run the other way.
# Biological target: Cytochrome P450 2C19 (Homo sapiens) (UniProt P33261)
# Assay: Cytochrome P450 Family 2 Subfamily C Member 19 (CYP2C19) small molecule antagonists: luciferase reporter qHTS assay (AID 1671197); note: nearly all actives have a fitted effect of over 65% in size
# Conditions: P450-Glo CYP2C19 enzyme, luciferin luminescence, 1 h; series mostly up to 115 µM; activity change, negative = inhibition: at the top concentration
# How it was run: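 Relative luminescence units recorded 20 min after the detection reagent stopped a 1 h, 37C CYP2C19 reaction on proluciferin substrate, which was started by NADPH regeneration following 10 min room-temperature compound preincubation; ketoconazole positive control.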
# % is set by controls: 0 for no effect and ±100 for the full control effect; potency is the fitted concentration of half-maximal effect.
# Cytochrome P450 2C19 (Homo sapiens), sequence (P33261 whole entry, looked up): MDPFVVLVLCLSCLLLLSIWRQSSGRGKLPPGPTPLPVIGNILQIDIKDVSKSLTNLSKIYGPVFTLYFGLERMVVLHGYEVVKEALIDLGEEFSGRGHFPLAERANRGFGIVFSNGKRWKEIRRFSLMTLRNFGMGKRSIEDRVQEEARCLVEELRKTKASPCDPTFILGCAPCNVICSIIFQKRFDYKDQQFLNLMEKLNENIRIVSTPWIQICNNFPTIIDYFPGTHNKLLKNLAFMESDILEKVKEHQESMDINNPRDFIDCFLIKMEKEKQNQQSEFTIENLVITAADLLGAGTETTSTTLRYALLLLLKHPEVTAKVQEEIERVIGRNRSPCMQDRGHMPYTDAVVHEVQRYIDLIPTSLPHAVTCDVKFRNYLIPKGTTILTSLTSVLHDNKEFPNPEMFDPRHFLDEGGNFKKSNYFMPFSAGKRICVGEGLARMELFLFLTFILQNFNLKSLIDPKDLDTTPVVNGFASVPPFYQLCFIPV
SMILES,Potency,"activity change, negative = inhibition"
CCCCOCCOC(=O)COc1nc(Cl)c(Cl)cc1Cl,31.7 µM (active),
C[C@H](N)[C@H](O)c1cccc(O)c1,,20.7% [at 52.9 µM] (inactive)
Oc1cn2c(n1)Nc1ccc(Cl)c(Cl)c1C2,,3% [at 23.6 µM] (inactive)
COc1ccc(OC)c(Cl)c1,,-17% (inactive)
CCCCCCN,,-5.51% (inactive)
CCOC(=O)CC(=O)c1ccccc1,39.9 µM (active),
N[C@@H](COP(=O)(O)O)C(=O)O,,14.8% [at 23.6 µM] (inactive)
CCN(C)C(=O)Oc1cccc([C@H](C)N(C)C)c1,,14.5% [at 52.9 µM] (inactive)
Cc1ccsc1/C=C/C1=NCCCN1C,,34.9% [at 52.9 µM] (inactive)
O=C1c2ccccc2C(=O)N1CCl,,4.46% (inactive)
CCOC(=O)/C=C/c1ccccc1,71 µM (active),
CCO[Si](CCCS)(OCC)OCC,35.6 µM (active),
CCC(C)NC(N)=O (stereo not drawn),,24.6% (inactive)
OC[C@H](Cc1cccc(O)c1)[C@H](CO)Cc1cccc(O)c1,32.5 µM (active),
CC(C)(C)c1nnc(NS(=O)(=O)c2ccc(N)cc2)s1,,10% [at 52.9 µM] (inactive)
O=C(O)c1cc(Br)c(O)c(Br)c1,7.96 µM (active),
Cc1cccc2nccnc12,,-1.72% (inactive)
Cc1cc(NC(=O)C2=C(O)c3ccccc3S(=O)(=O)N2C)no1,,22.9% [at 52.9 µM] (inactive)
O=S(=O)(O)CCN1CCN(CCO)CC1,,1.39% (inactive)
CC(C)(C)OC(=O)c1ccc(O)cc1,63.3 µM (active),
C=C(C)C(=O)OCC(C)(C)COC(=O)C(=C)C,,-12.2% (inactive)
CC(C)=O,,-27.7% (inactive)
O=C(NCCc1c[nH]c2ccccc12)c1cccnc1,7.76 µM (active),
